For 38 compounds, growth results are on record in PubChem BioAssay (NCI).

Compounds without any hit were thinned out: in the full panel of roughly 83,000, 20% have a hit.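 The endpoint reported here, percent growth, reads 100 for growth as untreated, 0 for no net growth and -100 for all cells dead.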 Values without a mark were called inactive. Active and inactive are the calls of the source. Rule for the calls: active = growth percent below 10; inactive = the rest.

The assay relates to SN12C renal. The assay can be described thus: NCI-60 one-dose screen, 48 h (100 = growth as untreated, 0 = no growth, -100 = all killed). As to conditions: 10 µM unless noted.
On to `CCCCSc1nc(Nc2ccc(S(N)(=O)=O)cc2)c(C#N)c(-c2ccc(Cl)cc2)n1`, for which the growth is -20.3% (active).

For the compound `COc1cc(-c2cc(-c3cccc(OCC(=O)O)c3)[nH]c(=O)c2C#N)cc(OC)c1OC`, the growth is 102%.

Take `NS(=O)(=O)c1ccc(-n2cc(-c3cccc(NC(=O)c4cc(N5CCOCC5)cc(C(F)(F)F)c4)c3)nn2)cc1`: the growth is 35.1%.

With `COc1cc(-c2ccc(/C=N/NC(=O)c3[nH]c4ccc(Br)cc4c3-c3ccccc3)o2)cc(OC)c1OC`, the growth was 96.3%.

Take `COc1ccc(C2=NN(c3ccccc3)C(c3ccc(OCc4ccccc4)c(OC)c3)C2)cc1OC` (stereo not drawn): the growth was 100%.

With `CC(C)(C)OC(=O)/C=C/c1cccc2c1C(=O)NC(C)(c1cc3cc(Cl)ccc3oc1=O)N2` (stereo not drawn), the growth was 50%.

Take `O=C(Nc1ccccc1)N1CCN(c2cc(-c3cn(-c4ccccc4)nc3-c3cccc(O)c3)ccn2)CC1`: the growth is 88.8%.

Consider `COc1ccc(NC(=O)Cn2c3c(sc2=O)[C@H]2[C@@H](O)[C@@H](O)[C@H](O)[C@@H]2CS3)cc1`, for which the growth was 98.8%.

As for `N#Cc1c(-c2ccccc2Cl)cc(-c2c[nH]c3ccccc23)[nH]c1=O`, the growth is 61.5%.

Consider `COc1ccc(C(=O)/C=C/c2cccc(Cl)c2Cl)cc1S(N)(=O)=O`, for which the growth is -2.06% (active).

For the compound `CNC(=O)c1cccc(NC(=O)c2ccc3c(c2)nnn3/C(C#N)=C/c2ccccn2)c1`, the growth is -15.8% (active).

In the case of `COc1c(F)ccc(C(=O)Nc2ccc3nc(NC(=O)C4CCCN(S(=O)(=O)c5ccc(C#N)cc5)C4)sc3c2)c1F` (stereo not drawn), the growth was 94.6%.

Regarding `O=C(Cn1c2c(sc1=O)[C@H]1[C@@H](O)[C@@H](O)[C@H](O)[C@@H]1CS2)N1CCOCC1`, the growth is 102%.

As for `Nc1nc(-c2ccccc2)c(N=Nc2ccc([N+](=O)[O-])cc2Cl)s1`, the growth was 83.7%.

`C=Cn1cc(C(=O)O)c(=O)c2cc(F)c(N3CCN(c4nccc(-c5nccs5)n4)CC3)cc21`: the growth is -16.8% (active).

On to `C/C(=N\N=C1/C(=O)Nc2ccc(Cl)cc21)c1ccc2c(c1)Nc1ccccc1S2`, for which the growth is -16.2% (active).

Regarding `CC1=C(C(=O)c2ccccc2)C(c2cccc3ccccc23)n2c(nc3ccccc32)N1` (stereo not drawn), the growth was 75.3%.

In the case of `C#C[C@]1(O)CC[C@H]2[C@@H]3CC=C4c5sc(-c6ccc(O)c(O)c6)nc5CC[C@]4(C)[C@H]3CC[C@@]21C`, the growth is -89.5% (active).

On to `NS(=O)(=O)c1ccc(-n2cc(-c3cccc(NC(=O)c4cc(Cl)cc(Cl)c4)c3)nn2)cc1`, for which the growth was 88%.

For `COc1ccc(-c2nnc3ccc(N/N=C/c4ccc(C)cc4)nn23)cc1`, the growth was 76.9%.

Take `O=C(Nc1ccc(C(F)(F)F)cc1)Nc1ccc2oc(=O)ccc2c1`: the growth is 7.6% (active).

Take `O=c1[nH]c(=O)c2c(-c3cc4ccccc4oc3=O)ccnc2[nH]1`: the growth is 81%.

For `CC1(C)CC[C@]2(C(=O)O)CC[C@]3(C)C(=CCC4[C@@]5(C)C[C@@H](O)[C@@H]6OC(c7ccccc7Br)OC[C@@]6(C)C5CC[C@]43C)C2C1` (stereo partly drawn), the growth is 14.9%.

For `COc1cc(-c2nc3ccc(C)cc3[nH]2)ccc1OCc1nnc(-c2ccc(Br)cc2)o1`, the growth was 36.2%.

For the compound `Clc1cccc(N/N=C/c2c[nH]c3ccc(Br)cc23)n1`, the growth is -1.39% (active).

In the case of `Cn1cc(-c2cc3nc(-c4cn(C)c5ncccc45)cc(N)n3n2)c2cc(Cl)ccc21`, the growth is -93.8% (active).

Consider `Cn1cc(-c2nnc(N)nc2-c2c[nH]c3ccccc23)c2cccnc21`, for which the growth is 50.6%.

On to `Cc1ccc([C@H]2C(C(=O)c3ccc(Cl)cc3)C3(N[C@@H]2c2ccccc2)C(=O)Nc2ccccc23)cc1` (stereo partly drawn), for which the growth is 4.19% (active).

As to `O=C(Cn1nc(-c2ccccc2)ccc1=O)N/N=C/c1ccc(N2CCOCC2)cc1`, the growth was 94.9%.

Turning to `COc1cc2c(c(OC)c1OC)C(=O)CC(c1cccc(NC(=O)c3cccc([N+](=O)[O-])c3)c1)O2` (stereo not drawn), the growth is 29.2%.

Take `COc1ccc2[nH]cc(-c3nnc(N)nc3-c3c[nH]c4ncc(Br)cc34)c2c1`: the growth is 77.1%.

Regarding `CC(C)c1ccc2c(N)c(C(=O)Nc3ccc(C(F)(F)F)cn3)sc2n1`, the growth was 70.5%.

Regarding `C=C1CC[C@@H]2[C@]3(C)COC(c4ccco4)O[C@@H]3CC[C@@]2(C)[C@@H]1C/C=C1/C(=O)OCC1OC(C)=O` (stereo partly drawn), the growth was 3.28% (active).

Consider `CCN(CC)c1ccc(/C=N/Nc2nc(-c3ccc(Br)cc3)cs2)c(O)c1`, for which the growth was 23.1%.

Take `N=C1N=C(SCc2nc3ccccc3[nH]2)NC(=O)/C1=C/c1ccc(Cl)cc1`: the growth was 98.6%.

For `COc1ccc(-c2c(Nn3cnnn3)no[n+]2[O-])cc1`, the growth was 33.3%.

`CN(C)c1nc(NCCNS(=O)(=O)c2ccc(C(=O)/C=C/c3ccc(F)cc3)cc2)nc(Nc2ccc(F)cc2)n1`: the growth was -99.8% (active).

As to `N/C(=N\c1nc2ccccc2s1)NC(=O)Nc1ccc(Cl)cc1Cl`, the growth was -88.7% (active).
